Assay outcomes: PubChem, National Center for Advancing Translational Sciences (NCATS)
Compounds with a hit are over-represented: about 2.5% of the library has one in this group of screens.
Cruzain inh Det = qHTS Assay for Promiscuous and Specific Inhibitors of Cruzain (with detergent); Cruzipain (Trypanosoma cruzi), P25779; actives 0.43% (n = 200,000); Potency, µM, inactives show max response, negative = inhibition, actives largely listed as inhibitors; purified cruzain, Z-FR-AMC fluorescence, 0.01% Triton;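 note: plate controls were neutral wells for no effect and buffer without enzyme for full effect; nearly all actives have a fitted effect of over 40% in size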
Target sequence (P25779 123-467 limits assumed): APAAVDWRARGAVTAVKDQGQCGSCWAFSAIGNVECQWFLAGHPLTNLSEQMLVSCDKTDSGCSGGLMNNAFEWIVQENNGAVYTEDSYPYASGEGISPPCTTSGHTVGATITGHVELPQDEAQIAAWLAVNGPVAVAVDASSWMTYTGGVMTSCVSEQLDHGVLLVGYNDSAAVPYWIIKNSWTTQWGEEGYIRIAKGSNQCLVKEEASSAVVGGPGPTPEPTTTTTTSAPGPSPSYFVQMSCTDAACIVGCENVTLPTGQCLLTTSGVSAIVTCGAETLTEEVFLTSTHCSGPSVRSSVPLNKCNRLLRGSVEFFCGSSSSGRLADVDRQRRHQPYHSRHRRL
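Z-FR-AMC hydrolysis (2 uM substrate) by cruzain (1.5 nM) monitored kinetically at ex 360/em 450 nm after 15 min room-temperature compound exposure; 0.01% Triton X-100, pH 5.5, 5 mM DTT.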
Cruzain noTriton = qHTS Assay for Promiscuous and Specific Inhibitors of Cruzain (without detergent) | Potency, µM, without a hit: max response, negative = inhibition, most hits filed as inhibitors | actives 2.3% (n = 200,000) | Cruzipain (Trypanosoma cruzi), P25779 | purified cruzain, Z-FR-AMC fluorescence, no detergent;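 note: plate controls were enzyme without inhibitor for no effect and buffer without enzyme for full effect; nearly all actives have a fitted effect of over 40% in size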
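Purified cruzain at 1.5 nM, pre-incubated 15 min with compound at room temperature in 100 mM sodium acetate pH 5.5, 5 mM DTT, 0.00005% Triton X-100. Reaction started with 2 uM Z-FR-AMC; AMC fluorescence increase over 60 s gives rate.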
* hit, by the source's call; ? = inconclusive. Calls come from the whole dose curve; as a rule, active = well fitted curve in the direction sought with a large enough effect; inconclusive = small, poorly fitted or top-dose-only effect, or another doubt; inactive = no such curve, though single readings can be large; an effect the other way counts as inactive or inconclusive. Potency is the fitted concentration of half-maximal effect.

SMILES | Cruzain inh Det | Cruzain noTriton
COc1ccc(N2C(=O)CS(=O)(=O)C23C(=O)N(Cc2cccc(F)c2)c2ccccc23)cc1OC (configuration not stated) | -4% | -8%
Cc1cc(Br)ccc1NC(=O)c1ccccc1-c1ccccc1 | -8% | 10%
COc1ccc(Nc2oc(-c3ccc(COc4cccc(C)c4)o3)nc2C#N)cc1 | -6% | 16µM*
C(=C\c1ccccc1)/C=N/Nc1nc(N2CCCCC2)nc(N2CCCCC2)n1 | 1% | 4µM*
CSc1ncc2c(n1)-c1ccccc1N(Cc1ccccc1C)S2(=O)=O | 3% | -4%
CC(C)(C)C(=O)NCCCc1nc2ccccc2n1CCCOc1ccc(Cl)cc1 | -5% | ?
CC(NC(=O)c1ccc(F)cc1)c1nc2ccccc2[nH]1 (configuration not stated) | -26% | -12%
Cc1ccc(-n2cccc2/C=C2/NC(=O)N(CC(=O)Nc3cccc(C)c3)C2=O)cc1 | -4% | 5µM*
COc1cc(NC(=O)c2cccs2)c(C(=O)OCC(=O)NC(=O)NC(C)(C)C)cc1OC | -14% | ?
Cc1cc(NC(=O)n2ncc3c(C)cccc32)ccc1Br | -1% | 5%
CCOc1ccccc1NC(=O)C1CCCN(c2ncnc3onc(-c4ccc(F)cc4)c23)C1 (configuration not stated) | -2% | -5%
Cc1ccc(NC(=O)c2ccc(NC(=O)N3CCSc4ncccc43)cc2)cc1Cl | -11% | -6%
Cc1c(C)c2cc(Cl)c(O)c(CN3CCCCC3)c2oc1=O | ? | -100%
CCOC(=O)c1c(NC(=O)C(=O)N/N=C/c2ccccc2OC)sc2c1CCCCC2 | -10% | 10µM*
Nc1c(C(=O)NCC2CCCO2)sc2nc3c(c(-c4ccco4)c12)CC/C3=C\c1ccco1 (configuration not stated) | 28µM* | -4%
COc1cccc(/C(O)=C/c2nc3ccc(C(=O)NCCc4ccc(Cl)cc4)cc3[nH]c2=O)c1 | -7% | 25µM*
COc1cc(NC(=O)COC(=O)CNC(=O)c2ccc(C)cc2)c(C)cc1[N+](=O)[O-] | 13µM* | 13µM*
CCN(CC)S(=O)(=O)c1ccc2c(c1)N(CC(=O)N1CCN(c3ccc(OC)cc3)CC1)C(=O)CO2 | 0% | 36%
N#Cc1c(NC(=O)c2ccc(-c3ccccc3[N+](=O)[O-])o2)sc2c1CCCC2 | 2% | ?
Cc1ccccc1Nc1nc(-c2sc(NC(=O)c3ccc([N+](=O)[O-])cc3)nc2C)cs1 | 6% | 10µM*
NN(CC(=O)O)CC(=O)O | 4% | 0%
Cc1ccc2onc(CNC(=O)N(C)Cc3ccccc3)c2c1 | 0% | -3%
Cc1nc2ccn(Cc3ccccc3)c(=O)c2cc1C(=O)Nc1ccc(F)cc1Cl | -4% | 3%
CCOCCc1nn2c(=O)cc(COC(=O)c3ccccc3OC)nc2s1 | -2% | 14%
CC(OC(=O)c1ccccc1Br)C(=O)Nc1nc(-c2cccc([N+](=O)[O-])c2)cs1 (configuration not stated) | 0% | ?
SMILES | Cruzain inh Det | Cruzain noTriton
Cn1c(=O)c2c(nc(NCCc3ccccc3)n2Cc2cccc(Br)c2)n(C)c1=O | -8% | -1%
Cc1cc(C)cc(NS(=O)(=O)c2c(C)nc3scc(C)n3c2=O)c1 | -2% | 9%
CCOc1ccc(Nc2nc3ccccc3n3nnnc23)cc1 | -3% | -1%
Cc1ccc(Nc2nc3ccccc3s2)c(C)c1 | -9% | -3%
COc1ccc(CNC(=O)Cc2c(C)c3c(O)cc(C)cc3oc2=O)cc1 | 0% | -4%
CCOC(=O)c1c(C)oc2nc(C)nc(NCc3ccc(OC)cc3)c12 | 1% | -4%
CCOC(=O)C1=NN(c2ccccc2)C2(S1)SC(C(C)=O)=C(C)N2c1ccccc1 (configuration not stated) | -3% | 10%
COCCN(CCOC)S(=O)(=O)c1ccc(C(=O)Nc2nc(-c3ccccc3)c(C(=O)c3ccccc3)s2)cc1 | 0% | ?
O=C(Cn1cnc2sc(-c3ccccc3)cc2c1=O)NCCc1ccccc1 | -1% | -23%
Cc1ccc(CN2CCSc3ccc(C(=O)NCC(C)c4ccccc4)cc32)cc1 (configuration not stated) | -6% | -9%
O=C(NCCc1nc2ccccc2[nH]1)c1ccco1 | -24% | 13µM*
COc1ccc(CNC(=O)c2ccc3c(c2)N(Cc2cccc(Cl)c2)C(=O)c2ccccc2S3)c(OC)c1 | 0% | 13µM*
C[C@H]1[C@H]2CC[C@H]3C4CC=C5C[C@@H](N(C)C)CC[C@]5(C)C4CC[C@]23CN1C (some centres not stated) | 2% | -3%
CCc1ccc(OCC(=O)NCC(c2ccc(Cl)cc2)N2CCOCC2)cc1 (configuration not stated) | -7% | ?
Cc1ccc(-c2nnn(CC(=O)N(c3ccc(F)cc3)C(C(=O)NC3CCCC3)c3ccco3)n2)o1 (configuration not stated) | 2% | 10µM*
Cc1ccc(-c2csc(=Nc3ccc(F)cc3)n2Cc2ccc3c(c2)OCO3)cc1C | -7% | -11%
Cc1ccc(Cn2c(C(=O)Nc3cccc(Cl)c3)cc3sccc32)cc1 | -5% | 25µM*
O=C(Nc1ccc2nc(-c3ccccc3)[nH]c2c1)c1ccco1 | -2% | -29%
CC(C)n1nc(C(=O)Nc2nc3ccc(S(C)(=O)=O)cc3s2)c2ccccc2c1=O | 3% | 14%
CCC(=O)Nc1cccc(NC(=O)c2ccc(C)c([N+](=O)[O-])c2)c1 | -8% | -1%
Cc1cc(C(=O)OCC(=O)Nc2ccc(F)cc2[N+](=O)[O-])c2ccccc2n1 | -2% | 20µM*
Cc1ccc(Nc2ncnc3c2cnn3-c2ccccc2)c(C)c1 | -7% | -1%
O=C(CSc1nnc(-c2ccc(Cl)cc2)c(-c2ccc(Cl)cc2)n1)NC1CCCC1 | -8% | -9%
Cc1ccc(S(=O)(=O)c2c(Nc3cc(F)ccc3F)sc(C(=O)c3ccc(F)cc3)c2N)cc1 | -5% | 3.2µM*
Cc1ccc(C(=O)NCC(=O)OCC(=O)c2ccc(C)c([N+](=O)[O-])c2)cc1 | 16µM* | 13µM*
SMILES | Cruzain inh Det | Cruzain noTriton
CSc1ccc(Cl)c(C(=O)OCC(=O)NCc2ccco2)c1 | -22% | 3%
CCCOc1ccc(C(=O)Nc2cc(-c3nc4ccccc4[nH]3)ccc2C)cc1 | -3% | -2%
COc1ccccc1-n1c(SCC(=O)Nc2nnc(C)s2)nc2c(c1=O)SCC2 | 22µM* | -5%
COc1ccc(C2=CSC(/N=C/c3ccc(F)cc3)=NN2)cc1 | -4% | 13µM*
Cc1ccc(S(=O)(=O)CCC(=O)OCC(=O)Nc2ncc(Cl)cc2Cl)cc1 | -18% | -15%
CCOc1ccccc1N(C)C(=O)c1c2c(nc3ccccc13)C(=O)N(C1CCCCC1)C2 | -4% | -8%
CCOC(=O)c1ccc(NC(=O)CSc2ncc(S(=O)(=O)c3ccc(C)c(Cl)c3)c(=O)[nH]2)cc1 | 28µM* | ?
Cc1csc(NC(=O)CSc2ncnc3c2cnn3-c2ccccc2Cl)n1 | -2% | -7%
